For 100 molecules, inhibition results are on record in PubChem BioAssay AID2315 (National Center for Advancing Translational Sciences (NCATS), 2010).

Values joined by “and” are separate entries in the source; they are usually repeats but may differ in a detail not shown here. Equal values may be shown once. The whole screen tested about 290,000 compounds, of which about 27,000 (9.3%) were called active. Rule as the data show it: active = inhibition mostly above about 28% (no sharp cut-off); inactive = mostly below about 43%. This excerpt belongs to a sample that is enriched for actives.

The inhibition is the relative decrease from the control value, in per cent.

The assay is described as follows: A qHTS for Small Molecule Inhibitors of Shiga Toxin. Also: 0% is about no effect. The note with it: Vero cells, Shiga toxin protein synthesis inhibition reporter; at 38.7 µM, stronger effect = higher value.
`OC(COc1ccc2ccccc2c1)Cn1cncn1` (stereo not given): the inhibition is 11% (inactive). To `CCOC(=O)N1CCN(S(=O)(=O)N2CCCC(C(=O)NCCCN3CCC(C)CC3)C2)CC1` (stereo not given) belongs -4.12% (inactive). To `CC(C)(COC(=O)Nc1ccccc1)COC(=O)Nc1ccccc1` belongs 35.2% (inactive). On to `O=C(CSc1ncnc2c1oc1ccccc12)NC1CCCC1`, for which the inhibition was -5.84% (inactive). For the molecule `O=C(O)c1ccc(COCC(F)(F)F)cc1`, the inhibition was 8.49% (inactive). Consider `COc1ccc(/C=N/NC(=O)C2CC2)c(OC)c1OC`, for which the inhibition is -1.72% (inactive). Turning to `O=C1Nc2ccccc2/C1=C/c1ccnc2ccccc12`, the inhibition was 19.4% (inactive). Under `Cc1cc(CNC(=O)C2CCC(=O)N(CCc3ccc(Cl)cc3)C2)no1` (stereo not given) stands -7.54% (inactive); under `CCOC(=O)c1c(C)nc(-c2ccccc2)nc1NC(=O)C(C)C`, 38.3% (active); under `Cc1ccc(/C=N/NC(=O)Cn2nc(C)c(Br)c2C)o1`, -6.63% (inactive). To `CC1CCCCN1CCCNc1ccc(C(CC(N)=O)NC(=O)c2ccccc2)cc1[N+](=O)[O-]` (stereo not given) belongs -3.52% (inactive). For `CCOc1ccc(-n2c(SCC(=O)Nc3cc(C(=O)O)ccc3Cl)nc3ccccc3c2=O)cc1`, the inhibition was 3.55% (inactive). To `O=C1c2ccccc2NC(c2ccc(-c3cccc(Cl)c3)o2)N1O` (stereo not given) belongs 58.1% (active). Under `Nc1nc(NCc2ccccc2)n(-c2ccccc2)n1` stands -6.24% (inactive); under `COCC1CCN(C(=O)c2ccc3oc(Cc4ccccc4)nc3c2)C1` (stereo not given), 42.2% (active); under `O=C(O)c1c(NC(=O)N2CCCC2)sc2c1CCCC2`, 36.9% (inactive). As to `Nc1nc(SCC(=O)NCCN2CCOCC2)nc2sc3c(c12)CCC3`, the inhibition is 7.28% (inactive). Under `COc1cc(NC(=O)c2ccccc2)c(OC)cc1NC(=O)Cc1ccccc1` stands -6.61% (inactive); under `CCc1ccc(NC(=O)N[C@H](C(=O)O)C(C)CC)cc1` (stereo not given in full), -3.77% (inactive); under `CCOc1ccc(NC(=O)CCCCCN2C(=O)[C@@H]3Cc4ccccc4CN3C2=O)cc1`, 3.39% (inactive).

With `N/C(=N\OC(=O)c1cc(-c2ccccc2)nc2ccccc12)c1ccncc1`, the inhibition is 15.3% (inactive). `CN1CCN(Cc2nc3cc(NC(=O)COc4ccc([N+](=O)[O-])cc4)ccc3n2C)CC1`: the inhibition was -2.13% (inactive). As to `CSc1ccccc1OCc1cc(C(=O)N2C[C@H]3CC[C@H]2C3)no1`, the inhibition was 108% (active). Under `CN1C2CCC1CC(NC(=O)c1ccc([N+](=O)[O-])cc1)C2` (stereo not given) stands -5.48% (inactive). As for `COc1cccc(OC)c1C(=O)NC(=S)Nc1ccc(N2CCOCC2)c(Cl)c1`, the inhibition was 44.5% (inactive). `COCCN(C(=O)C(C)C)c1nnc(-c2ccc(C(C)(C)C)cc2)s1`: the inhibition is 24.3% (inactive). To `COc1ccc(NC(=O)CSc2nncc(=O)n2N)cc1OC` belongs -9.85% (inactive); to `CCC(C)[C@H](NC(=O)N1c2ccccc2NC(=O)[C@@H]1C(C)C)C(=O)N[C@@H](Cc1ccccc1)C(=O)O` (stereo not given in full), -1.75% (inactive); to `COc1ccc(CNC(=O)/C(C#N)=C/c2cccc(OC)c2OC)cc1`, -10.4% (inactive). To `CC(C)=NN1C(=O)c2ccccc2NC1(C)C` belongs 91.4% (active). `CCCOc1ccc(-c2c(C(=O)N/N=C/c3ccco3)nnn2-c2nonc2N)cc1`: the inhibition is -3.97% (inactive). Under `CC(=O)NCCC(=O)Nc1nc(C)c(Cc2ccc3c(c2)OCO3)s1` stands 13.3% (inactive); under `CC1Cc2cc(/C(O)=C3\C(=O)C(=O)N(Cc4cccnc4)C3c3ccccc3F)ccc2O1` (stereo not given), -7.46% (inactive); under `COc1ccc(Cl)cc1CSc1ncn[nH]1`, 4.03% (inactive). To `CN(C(=O)CSc1nnnn1-c1ccccc1)C1CCCCC1` belongs 31.7% (inactive); to `CSc1ncccc1C(=O)Nc1nc2ccc(F)cc2s1`, 138% (active). `COCCCn1c(SCC(=O)NC2CCCC2)nnc1-c1ccccc1`: the inhibition was -6.72% (inactive). Under `COc1ccc(NS(=O)(=O)c2ccc(N3CCN(CCO)CC3)c([N+](=O)[O-])c2)cc1` stands -10.2% (inactive); under `CC(C)C(c1nnnn1C1CCCCC1)N1CCN(C(=O)c2ccco2)CC1` (stereo not given), -10.3% (inactive). Take `O=C(Nc1cccc2cccnc12)C(F)(F)F`: the inhibition was -8.11% (inactive). Under `CC(=O)Nc1ccc(NC(=O)c2sc3nc4c(c(-c5ccc(C)cc5)c3c2N)CCC4)cc1` stands -4.09% (inactive). To `N=c1oc2ccccc2cc1C(=O)NCc1ccccc1` belongs 52.2% (active); to `O=C(NCCCN1CCOCC1)c1ccccc1NS(=O)(=O)c1ccc(F)cc1`, 43.2% (inactive); to `O=C(Nc1cnccn1)c1cccnc1`, 11% (inactive).

`COc1ccc(C2CC(=O)NC(=O)C2)cc1`: the inhibition is 1.04% (inactive). To `CC(=O)Nc1ccc(NC(=O)CSc2nnnn2-c2ccccc2F)cc1` belongs 61.1% (inactive). Under `Cc1ccc(-n2nc3cc(C)c(NC(=O)c4cccnc4)cc3n2)cc1` stands 49% (active); under `O=S(=O)(/N=C(/Nc1ccccn1)c1ccccc1)c1ccc(Cl)cc1`, 14.8% (inactive); under `Cc1ccccc1CSc1nnc(-c2ccccn2)n1N`, 62.4% (active). Under `CCn1c(SCC(=O)Nc2nccs2)nnc1-c1ccco1` stands -6.37% (inactive); under `CN(C)/C=C/C(=O)c1ccccc1F`, 30.4% (inactive).

On to `O=C(Cn1c[n+](CC(=O)c2ccc([N+](=O)[O-])cc2)cn1)c1ccc([N+](=O)[O-])cc1`, for which the inhibition is -3.01% (inactive) and 31.4% (inactive).

`Cc1ccc(Cl)cc1NC(=O)COC(=O)CC(C)(C)C`: the inhibition is -3.98% (inactive). To `C=CCn1c(SCc2c(C(=O)OC)sc(N)c2C(=O)OC)nnc1-c1ccc(Cl)cc1` belongs -13.4% (inactive).

As to `Cc1ccc(Nc2nc(-c3sc(NC(=O)c4ccccc4)nc3C)cs2)cc1`, the inhibition is 16.8% (inactive).

For the molecule `COc1ccc(C(=O)Nc2nncs2)c(OC)c1`, the inhibition is 62.3% (active).

Consider `CCOc1ccc(CN2CCN(CCCc3ccccc3)C(CCO)C2)cc1` (stereo not given), for which the inhibition was 1.09% (inactive). For `O=C(c1ccc(CS(=O)(=O)c2ccccc2)o1)N1CCN(c2ccccc2)CC1`, the inhibition was -5.16% (inactive).

On to `CCc1cc(C(c2ccccc2OC)N2CCOCC2)c(NC(=O)c2ccccc2)s1` (stereo not given), for which the inhibition was 33.3% (inactive). Take `Nc1cc(N)nc(SCc2ccc(Cl)cc2)n1`: the inhibition is 17.1% (inactive). Under `CC1CCCN(CC(=O)Nc2cc(Cl)ccc2Oc2ccccc2)C1` (stereo not given) stands 0.789% (inactive); under `COCC1CCCN(Cc2cn[nH]c2-c2cc3ccccc3o2)C1` (stereo not given), 56.9% (inactive); under `COc1ccc(NC(=O)c2cnc(NS(=O)(=O)c3ccccc3)nc2)cc1`, -13.6% (inactive). To `COc1ccccc1C1/C(=C(/O)c2ccc(C)cc2)C(=O)C(=O)N1Cc1ccco1` (stereo not given) belongs -8.56% (inactive); to `O=C(Oc1ccc(C(=S)N2CCOCC2)cc1)c1ccc(F)cc1`, -4.36% (inactive); to `O=C(c1cc(-c2cccs2)on1)N1CCCCC1`, 124% (active).

With `Cc1ccc(C2CC(c3cccc(NS(C)(=O)=O)c3)=NN2S(C)(=O)=O)cc1` (stereo not given), the inhibition is 77.9% (active). To `O=C(CN(C(=O)CCC(=O)Nc1nccs1)c1ccc(F)cc1)NCc1ccc2c(c1)OCO2` belongs -6.5% (inactive); to `N/C(=N\OC(=O)/C=C/c1ccccc1)c1ccc(Br)cc1`, 6.16% (inactive).

As for `CCc1ccc(/C=N/NC(=O)c2nnn(-c3nonc3N)c2CN2CCc3ccccc32)cc1`, the inhibition is -4.83% (inactive). For the molecule `COc1ccccc1N1CCN(C(=O)CSc2nnc(-c3ccoc3C)o2)CC1`, the inhibition is 31.6% (inactive). `COc1ccc(N2CCN(C(=O)/C(C#N)=C/c3ccccc3)CC2)cc1`: the inhibition is 33.9% (inactive). Under `Cc1c(C)n(Cc2ccc(Cl)cc2)c2ccc(C(=O)NCCCN3CCOCC3)cc12` stands -12.7% (inactive); under `Cc1ccc(-c2cn3cc([N+](=O)[O-])ccc3n2)cc1`, 190% (active). Under `Cc1c(Cl)cccc1NC(=O)NCCCN1CCCC1=O` stands 29.4% (inactive); under `CC(=O)NCCC(=O)Nc1nc(-c2ccc3c(c2)OCCO3)cs1`, 50% (active); under `C=CCOc1nc2c(c(=O)n(C)c(=O)n2C)n1Cc1ccc(Cl)cc1Cl`, -1.49% (inactive). To `CC(C)(C)NC(=O)CN(Cc1cccs1)C(=O)CNS(=O)(=O)c1ccccc1` belongs 41.4% (inactive).

On to `NC(=O)c1c(NC(=O)c2ccccc2)sc2c1CCCC2`, for which the inhibition was 68.2% (active). Under `COc1ccccc1N1CC(O)=C(c2nc3ccccc3s2)C1=N` stands 31.4% (active).

As for `COCCNC(=O)c1ccccc1NS(=O)(=O)c1ccc(C)c([N+](=O)[O-])c1`, the inhibition is -5.37% (inactive).

Turning to `COc1cccc(OCCCN2CCCCCC2)c1`, the inhibition was 11.6% (inactive). Under `COc1ccccc1OCC(O)CN1CCOCC1` (stereo not given) stands -3.66% (inactive); under `Cc1ccc(-c2noc(-c3ccccc3C(=O)NCC3CCCO3)n2)cc1` (stereo not given), 48.4% (active); under `O=C(O)c1ccc(OCC2CCCO2)cc1` (stereo not given), -1.54% (inactive). Regarding `O=C(NCCc1ccc(Cl)cc1Cl)c1cc([N+](=O)[O-])c[nH]c1=O`, the inhibition is -2.76% (inactive).

With `CCS(=O)(=O)N1CCC(N2CCN(c3ccccc3)CC2)CC1`, the inhibition was -4.18% (inactive). To `COc1ccc(NC(=O)c2cc(-c3cc(OC)c(OC)c(OC)c3)nc3ccccc23)c(OC)c1` belongs 15.1% (inactive); to `Cn1c(SCc2ccc(F)cc2)nnc1-c1ccncc1`, 3.38% (inactive). Under `Cc1ccc(F)cc1NC(=O)c1cccc(N(C)C)c1` stands 116% (active); under `Cc1cc(C(=O)NCCc2ccc(Cl)cc2)n(-c2ccccc2)n1`, -4.98% (inactive). To `CC(C)(C)OC(=O)NNc1c2ccccc2nc2ccccc12` belongs 77% (inactive); to `CC(C)Cn1c(N)c(C(=O)NCc2cccs2)c2nc3ccccc3nc21`, -13.1% (inactive); to `COc1cc2c(cc1OC)C(c1ccccc1Br)NC(=O)C2` (stereo not given), -13.7% (inactive). For the molecule `Cc1cc(=O)oc2c(C)c(OCC(=O)NCCc3ccc(S(N)(=O)=O)cc3)ccc12`, the inhibition was -5.85% (inactive).

On to `CC1CCCC(C)N1/N=C/c1ccccc1OC(F)F` (stereo not given), for which the inhibition is -12.3% (inactive).

In the case of `CCOc1ccc2nc(Nc3nc4ccc(NC(C)=O)cc4s3)sc2c1`, the inhibition was 50.5% (inactive).

With `COCCCNC(=O)C1CC(=O)N(CCc2ccc(F)cc2)C1` (stereo not given), the inhibition was -8.38% (inactive). As for `COc1ccc(OC)c(NC(=O)c2cccc(S(=O)(=O)N3CCN(C(C)=O)CC3)c2)c1`, the inhibition was 1.91% (inactive). To `Cc1cccc(-n2c(C)cc(/C=N\NC(=O)c3cccs3)c2C)c1` belongs 85.9% (active).
